Data taken from the supplement of paper PMC9254222.
Over roughly 1,100 compounds, “Wnt reporter firefly/Renilla luciferase ratio relative to plate median” has its median near 1.1; the highest 2% begin near 1.6. The sample as a whole holds a higher share of the highest values than the screen did.

Tested on: HEK293T (UBE3A T485A transfected, BAR Wnt reporter)
Assay: Wnt reporter firefly/Renilla luciferase ratio relative to plate median (fold (linear ratio)); higher = more Wnt/beta-catenin reporter activation
Settings: 24 h
Method in brief: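 HEK293T cells were grown in DMEM with 10% FBS at 37°C and 5% CO2, at 4500 cells/well in white 384-well plates. They were transfected with a BAR firefly luciferase Wnt reporter, TK-Renilla and an expression plasmid using Fugene 6. Four hours later, robots dosed the chemicals at 0.01–100 uM for 24 h, followed by Dual-Glo luciferase readout. Wnt activity (firefly/Renilla ratio) and cell health (raw Renilla) were median-centred per plate, averaged over four biological replicates.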

SMILES | Wnt reporter firefly/Renilla luciferase ratio (concentration: 0.1 uM) | Wnt reporter firefly/Renilla luciferase ratio (concentration: 1 uM) | Wnt reporter firefly/Renilla luciferase ratio (concentration: 10 uM) | Wnt reporter firefly/Renilla luciferase ratio (concentration: 100 uM) | Wnt reporter firefly/Renilla luciferase ratio (concentration: 0.01 uM) | Wnt reporter firefly/Renilla luciferase ratio (concentration: .1 uM)
CCCCOC(=O)CCCCC(=O)OCCCC [Dibutyl hexanedioate] | 0.981 | 0.969 | 1 | 1.08 | – | –
Nc1ccc2c(c1)C(=O)c1ccccc1C2=O [2-Aminoanthraquinone] | 1.06 | 1.2 | 1.28 | 1.58 | – | –
O=c1nc(-c2ccc(C(F)(F)F)cc2)[nH]c2c1CSCC2 | 0.688 | 0.648 | 0.664 | 0.578 | 0.923 | –
CC(C)(C)c1cccc(C(C)(C)C)c1O [2,6-Di-tert-butylphenol] | 1.12 | 1.01 | 1.3 | 1.72 | – | –
CC(C)=CCC/C(C)=C\CO [(2Z)-3,7-Dimethylocta-2,6-dien-1-ol] | 1.17 | 0.941 | 1.5 | 1.03 | – | –
C#C[C@]1(O)CC[C@H]2[C@@H]3CCc4cc(O)ccc4[C@H]3CC[C@@]21C [17alpha-Ethinylestradiol] | 1.06 | 0.888 | 1.12 | 0.42 | – | –
CC[C@]1(O)C[C@H]2C[N@](CCc3c([nH]c4ccccc34)[C@@](C(=O)OC)(c3cc4c(cc3OC)N(C=O)[C@H]3[C@@](O)(C(=O)OC)[C@H](OC(C)=O)[C@]5(CC)C=CCN6CC[C@]43[C@@H]65)C2)C1 [Vincristine] | – | – | 0.418 | – | 0.387 | –
O=C(O)[C@H](O)[C@@H](O)C(=O)O [L-Tartaric acid] | 1.14 | 1.29 | 0.958 | 1.46 | – | –
Cc1ccc(C(C)C)c(O)c1 [Thymol] | 0.988 | 1.09 | 1.29 | 1.08 | – | –
S=C([S-])NCCNC(=S)[S-].S=C([S-])NCCNC(=S)[S-].[Mn+2].[Zn+2] [Mancozeb] | 0.999 | 0.95 | 0.951 | – | 0.932 | –
CCCCCCCCCCCCc1ccccc1S(=O)(=O)O [Dodecylbenzenesulfonic acid] | 1.14 | 1.13 | 1.2 | 1.04 | – | –
Cl.Nc1ccn([C@@H]2O[C@H](CO)[C@@H](O)[C@@H]2O)c(=O)n1 [Cytarabine hydrochloride] | 1.1 | 0.941 | 0.171 | 0.125 | – | –
CC(C)c1cccc(C(C)C)c1NC(=O)[N-]S(=O)(=O)c1cc(C(C)(C)O)co1.[Na+] | 1.05 | 1.08 | 1.2 | 1.05 | – | –
NCCO [Ethanolamine] | – | 0.968 | 1.41 | 2.04 | – | 1.09
N#CSCSc1nc2ccccc2s1 [2-(Thiocyanomethylthio)benzothiazole] | 0.88 | 1.09 | 1.06 | – | 0.895 | –
NC(=O)N1c2ccccc2C=Cc2ccccc21 [Carbamazepine] | 1.35 | 0.977 | 0.997 | 0.929 | – | –
O=C(OCCCCCCOC(=O)c1ccccc1)c1ccccc1 [Hexane-1,6-diyl dibenzoate] | 0.955 | 0.846 | 1.01 | 1.37 | – | –
